# About 1,700 (0.52%) of roughly 330,000 compounds were called active. This is one part of a sample in which actives are shown more often than they occur. Values without a mark were called inactive. No stated cut-off is given here; in the data, active means inhibition above about 50%; inactive means the rest.
# Assay: lowers stimulated NF-kB reporter luminescence – cell-based, uHTS, TCR NF-kB activation inhibitor project, primary screen (AID 435003)
# Conditions: Jurkat, PMA/ionomycin-induced NF-kB luciferase reporter, at 4 µM, stronger effect = higher value
row,Structure (SMILES),inhibition
1,Cc1ccc2[nH]c(=O)c(CC(=O)O)c(-c3ccccc3)c2c1,-0.374%
2,N/C(=N\OC(=O)N1c2ccccc2Sc2ccccc21)c1ccc(Br)cc1,77% (active)
3,O=C(c1ccc(OC2CCN(C(=O)c3cccnc3)CC2)cc1)N1CCCCCC1,-2.83%
4,Cc1ccc2nc(-c3ccccn3)cc(C(=O)Nc3ccc4c(c3)OCO4)c2c1,11.1%
5,CCOC(=O)C1=C(C)Nc2nc3ccccc3n2C1c1cccs1 (stereo not given),7.93%
6,COc1cc(NS(=O)(=O)c2ccc3ccccc3c2)c2ncccc2c1,66% (active)
7,CC(C)(C)c1ccc(OC2=CS(=O)(=O)c3ccccc32)cc1,-29.9%
8,COc1ccc(CNS(=O)(=O)c2cc(-c3cc(C)no3)ccc2C(C)C)cc1,50.9% (active)
9,Cc1cccc(N(C)C(=O)c2cc3c(=O)[nH]c4ccc(C)cc4c3s2)c1,65.1% (active)
10,N/C(=N\OC(=O)Cc1ccccc1[N+](=O)[O-])c1ccc(Br)cc1,1.58%
11,CCNC(=S)N(CCc1c(C)[nH]c2ccc(C)cc12)Cc1ccco1,-0.351%
12,O=C(Nc1cccc(S(=O)(=O)N2CCCCC2)c1)c1cncc(Br)c1,-9.4%
13,Cc1ccc(NC(=O)NNC(=O)c2sccc2-n2cccc2)cc1,6.7%
14,O=C(COCc1cc(-c2ccc3c(c2)OCO3)on1)N1CCN(c2cccc(Cl)c2)CC1,3.84%
15,NS(=O)(=O)c1ccc(CCNS(=O)(=O)c2cccc3cccnc23)cc1,-18.6%
16,COc1ccccc1NC(=O)C1CCCN1S(=O)(=O)c1ccc(Cl)cc1 (stereo not given),-8.88%
17,COc1cc2c(cc1OC)CN(C(=O)c1cc(S(=O)(=O)N3CCCCC3)ccc1Cl)CC2,20.2%
18,Cc1c(Br)c([N+](=O)[O-])nn1C(C)C(=O)Nc1nccs1 (stereo not given),22.7%
19,CC[n+]1c(C)n(-c2ccccc2)c2ccc(NC(C)=O)cc21,35.7%
20,COc1ccc(S(=O)(=O)Nc2ccc3c(c2)OCO3)cc1Cl,-1.75%
21,COc1ccc2[nH]c3nc(SCC(=O)NC4CC4)nnc3c2c1,-17.7%
22,Cc1cc(C)n(-c2ccc(C(=O)O)cc2[N+](=O)[O-])n1,-2.8%
23,Cc1cccc(NS(=O)(=O)c2ccc(-c3cnc(C4CC4)o3)cc2)c1,54.1% (active)
24,O=[N+]([O-])c1ccccc1S(=O)(=O)Nc1cccc2cccnc12,70.3% (active)
25,Cc1c(NC(=O)Nc2ccccc2Cl)sc(=S)n1C,10.9%
26,O=C(NCCC1CCCCN1S(=O)(=O)c1ccc(F)cc1)C(=O)NC1CC1 (stereo not given),2.56%
27,CCC/C=C(\CCC)C(NC(=O)Cc1ccccc1)c1ccc(C(=O)OC)cc1 (stereo not given),25.8%
28,Cc1c(/C=N/N2C(=O)C3C4C=CC(C4)C3C2=O)c2ccccc2n1C (stereo not given),-10.4%

row,Structure (SMILES),inhibition
1,N#CC1(C#N)C(C(=O)C23CC4CC(CC(C4)C2)C3)C12CCOCC2 (stereo not given),3.42%
2,O=C(c1c(F)cccc1Cl)N1CCN(S(=O)(=O)c2ccc3c(c2)OCCCO3)CC1,-0.00048%
3,Oc1ccc(/C=N/Nc2ccc(C(F)(F)F)cn2)cc1O,59.5% (active)
4,CCCOc1ccccc1C1CC(=O)Nc2cc3c(cc21)OCO3 (stereo not given),58.3% (active)
5,Nc1cccnc1Sc1ccccc1,3.25%
6,C=CCOc1cccc(C2NC(=O)c3ccccc3O2)c1 (stereo not given),3.44%
7,COc1ccc(Cc2nnc(N/N=C/c3ccccc3O)[nH]c2=O)cc1OC,10.5%
8,O=C(N/N=C/c1cccc(O)c1)c1cc2c(ccc3ccccc32)o1,7.99%
9,CCCNC(=O)OC[C@H]1O[C@H](CCO/N=C/[C@@H](NS(=O)(=O)c2ccc(C)cc2)[C@H](C)/C=C/CC(=O)OC)C=C[C@@H]1Oc1ccc(OC)cc1,8.93%
10,COc1ccc(CC(=O)NCc2nnc(SCC(=O)Nc3nccs3)n2C)cc1,-0.699%
11,COc1ccc(NC(=O)CN2C(=O)COc3ccc(S(=O)(=O)N4CCOCC4)cc32)c(OC)c1,0.923%
12,O=C(Nc1ccc(Br)cc1F)C1CC(=O)N(C2CCCCC2)C1 (stereo not given),-3.7%
13,COCCCNC(=O)CCc1nc2cccnc2n1Cc1ccc(OC)cc1,1.81%
14,Cc1ccc(S(=O)(=O)N/N=C(\c2ccccc2)C2CC2)cc1,-1.73%
15,COc1ccc(-c2c(NC(=O)c3ccco3)oc3ccc(Cl)cc3c2=O)cc1,-5.27%
16,CSc1nc(-c2ccccc2)nc(C(Cl)Cl)n1,11%
17,CC1Cc2cc(/C(O)=C3\C(=O)C(=O)N(Cc4cccnc4)C3c3ccccc3F)ccc2O1 (stereo not given),-14.7%
18,Cc1ccsc1-c1nc(CSCC(=O)NCCN2CCCC2)c(C)o1,-7.15%
19,OCCCNc1nccc(-c2cc(Nc3cccc(Cl)c3)ncn2)n1,98.5% (active)
20,O=[N+]([O-])c1ccc(N2CCNCC2)cc1NCc1cccnc1,1.76%
21,Cc1cc(/C=N/n2cnnc2)c(C)n1-c1ccc2ncccc2c1,9.47%
22,COc1cc2c(cc1OC)CN(C(=O)c1cc(=O)c3ccccc3o1)CC2,50.7% (active)
23,O=C(COC(=O)c1ccc(F)c(S(=O)(=O)N2CCOCC2)c1)NCc1ccc2c(c1)OCO2,-6.67%
24,COc1ccccc1N1CCN(C(=O)c2cc(=O)c3cc(C)ccc3o2)CC1,19.9%
25,COc1cc(NS(=O)(=O)c2ccc(NC(=O)c3ccc([N+](=O)[O-])cc3)cc2)ncn1,14.9%
26,Cc1ccc(-n2c(SCC(=O)NCc3ccc4c(c3)OCO4)nnc2-c2cccnc2)c(C)c1,-1.23%
27,O=C(O)c1cc([N+](=O)[O-])c(Nc2cccc3ccccc23)c([N+](=O)[O-])c1,-10.8%

# From PubChem BioAssay AID435003 (Sanford-Burnham Center for Chemical Genomics, 2010)
